Measurements: PubChem BioAssay AID778 (Sanford-Burnham Center for Chemical Genomics, 2007)
Screen size: about 96,000 compounds; about 20,000 (21%) were called active. Not all results are given here. Values without a mark were called inactive.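 The calls were made as follows: active = CYP2C19 inhibition above a set limit at 5 µM in the primary screen (cut at about 50% in these data); inactive = the rest.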

Target: Cytochrome P450 2C19 (Homo sapiens) (UniProt P33261)
Assay: blockers of cytochrome P450 2C19 activity – biochemical, luminescence, ADME assay, primary screen (AID 778);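 also: plate controls were negative control wells for no effect and 2.5 mM tranylcypromine positive control for full effect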
Details: CYP2C19 Supersomes, luciferin-H EGE luminescence, 30 min; at 5 µM; stronger effect = higher value

Chain of Cytochrome P450 2C19 (Homo sapiens) (P33261 whole entry, looked up): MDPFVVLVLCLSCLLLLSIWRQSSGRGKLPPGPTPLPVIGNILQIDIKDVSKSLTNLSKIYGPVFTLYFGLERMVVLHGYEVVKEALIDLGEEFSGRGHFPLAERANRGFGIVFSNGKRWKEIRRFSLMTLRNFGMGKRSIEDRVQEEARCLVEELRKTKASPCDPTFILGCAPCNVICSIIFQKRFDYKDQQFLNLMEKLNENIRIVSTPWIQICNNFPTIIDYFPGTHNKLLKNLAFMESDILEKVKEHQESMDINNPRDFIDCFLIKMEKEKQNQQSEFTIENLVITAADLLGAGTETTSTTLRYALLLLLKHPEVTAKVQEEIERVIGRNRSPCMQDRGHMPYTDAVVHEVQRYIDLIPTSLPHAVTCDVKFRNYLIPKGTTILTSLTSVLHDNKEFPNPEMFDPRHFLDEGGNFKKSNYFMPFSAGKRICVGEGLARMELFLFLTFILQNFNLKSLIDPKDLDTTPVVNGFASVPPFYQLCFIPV

SMILES	inhibition
CC1(C)C(c2ccccc2)=NC(c2cccnc2)=[N+]1[O-]	16.4%
O=C(c1cc2nc(-c3ccccc3)cc(-c3ccccc3)n2n1)N1CCC2(CC1)OCCO2	94% (active)
CCOC(=O)C1CN(C)CCC1=O (configuration not stated)	-3.5%
COC(=O)CN1C(=O)C2(C(C(=O)OC)=C(N)Oc3ccccc32)C2=C1CC(C)(C)CC2=O (configuration not stated)	18.2%
CCc1cccc2c(C#N)cn(CC(=O)N3CCOCC3)c12	6.7%
CCC(=NCc1ccco1)c1c(O)n(Cc2ccccc2)c(=O)[nH]c1=O	49.6%
Cc1ccc(P(=S)(c2ccc(C)o2)N2CCOCC2)o1	36.5%
CCN(CC)CCOC(=O)c1cc2cc(COC)ccc2o1	-6.5%
COc1cc(Cn2c(N)c(C(=O)NCc3ccco3)c3nc4ccccc4nc32)cc(OC)c1OC	93.2% (active)
CN1CCN(Cc2ccc(OC(F)(F)F)cc2)CC1	20.2%
COc1ccccc1N1CCN(C(CNC(=O)Oc2ccccc2)c2cccnc2)CC1 (configuration not stated)	39.7%
CN(C)C(=O)NC(O)C(Cl)(Cl)Cl (configuration not stated)	23.9%
COc1ccc(CCn2c(O)c(C=NCCCn3ccnc3)c(=O)[nH]c2=O)cc1OC	16.7%
O=C1NC(=O)C(C/C=C/c2ccccc2)C(=O)N1	5%
COc1ccccc1N=C1SCCCN1C	-31.2%
O=C(CSC1c2ccccc2-c2ccccc21)N/N=C/c1ccccc1	25.3%
COC(=O)C(O)(c1ccc(NC(=O)c2ccco2)c(OC)c1)C(F)(F)F (configuration not stated)	39%
Cn1c(O)c(C=Nc2ccc3c(c2)CCC3)c(=O)n(C)c1=O	31.3%
CCNc1nc2[nH]c(=O)c3c(c2s1)OC(N)=C(C#N)C3c1cccs1 (configuration not stated)	-19.6%

SMILES	inhibition
CC(=NCc1ccc2c(c1)OCO2)c1c(O)[nH]c(=O)[nH]c1=O	-13.9%
Cc1ccc(C)c(NC2=NCCCS2)c1	7.4%
COc1ccccc1-n1c(O)c(C=NC2CC2)c(=O)[nH]c1=O	42.1%
CCOP(=S)(OCC)SCOC(=O)NCC(=O)OC	95.6% (active)
COc1ccc(CCn2c(O)c(C=NC3CC3)c(=O)[nH]c2=O)cc1OC	94.9% (active)
CCN(CC)C(=O)c1ccc(NC(=O)c2cc(-n3cnnc3)ccc2Cl)cc1	11.1%
CSC1=NP(=S)(SC)N(C)c2nc3n(c21)CCC3 (configuration not stated)	8.2%
Cc1cc(N2C(=O)C3CCCN3C2c2ccc(Cl)c(Cl)c2)no1 (configuration not stated)	11.9%
Cc1cccc(-n2c(C)nc3cc(C(=O)N4CCC5(CC4)OCCO5)ccc32)c1	6.6%
CCOC(=O)c1c(N)n(CCN2CCOCC2)c2nc3ccccc3nc12	13.3%
CCOC(=O)C1=C(C)OC(N)=C(C(=O)OC)C12C(=O)Nc1ccc(Br)cc12 (configuration not stated)	62.4% (active)
CCOC(=O)CC1=C(C(=O)OCC)C2(C(=O)N1)C(C(=O)OC)=C(N)Oc1ccccc12 (configuration not stated)	4.8%
COc1ccccc1CN1CCN(C(=O)Cc2ccccc2)CC1	68.1% (active)
CCOC(=O)C1SC2(C(F)(F)C(F)F)CC1(O)c1c(c(OC)c3occc3c1OC)O2 (configuration not stated)	92.1% (active)
COC(=O)C(c1ccccc1)N1CCCCCC1 (configuration not stated)	12.8%
COc1ccc(S(=O)(=O)NCc2ccc(C(=O)N3CCC4(CC3)OCCO4)cc2)cc1	-0.4%
O=C(CN1CCCCC1)Nc1ccc(Br)cc1C(=O)c1ccccc1Cl	10.3%
O=c1c2ccccc2nc(-c2ccc(Cl)cc2Cl)n1-c1ccncc1	76.4% (active)
CNC(=O)N(C)c1nnc(C(C)(C)C)s1	-8.5%

SMILES	inhibition
CC(=O)Nc1ccccc1C(=O)OCC(=O)c1cccc2ccccc12	51.1% (active)
CCOC(=O)C(O)(c1ccc(NC(=O)c2ccco2)c(OC)c1)C(F)(F)F (configuration not stated)	25.1%
COc1ccc(C2NCc3ccc4c(c3-n3cccc32)OCO4)cc1OC (configuration not stated)	77.5% (active)
CCOC(=O)C(O)(c1ccc(N)c(OC)c1)C(F)(F)F (configuration not stated)	20.4%
CCC(=NCCc1ccccc1)c1c(O)n(C2CCCCC2)c(=O)[nH]c1=O	11.8%
CC1=C(C(=O)Nc2ccccc2)SCCO1	-3.1%
CCCCCn1c(=O)c(C(=O)NCc2ccccn2)c(O)c2ccccc21	26%
C=CCN1C(=O)C2(C(C(=O)OCC)=C(N)Oc3c2c(=O)oc2ccccc32)c2ccccc21 (configuration not stated)	88.5% (active)
COc1ccc(CN2CCN(c3ccccc3F)CC2)c(OC)c1	86.7% (active)
CC(=O)N1CN2CN(C(C)=O)CC(C(=O)c3ccc(Br)cc3)(C2)C1	-5.5%
CC(=C1C(=O)c2ccccc2C1=O)N1CCN(CCN=Cc2c(O)n(C)c(=O)n(C)c2=O)CC1	24.7%
Cc1ccc2c(c1)C1CN(C)CCC1N2C(=O)Cn1nnc(-c2ccccc2F)n1 (configuration not stated)	8.3%
C=Cn1ccnc1P(=S)(c1cc(N(CC)CC)ns1)c1nccn1C=C	18.8%
CCN(CC)P(=O)(Oc1cccc(C)c1)N(CC)CC	78.8% (active)
Cc1nc2ccccn2c1P(=S)(N1CCCCC1)N1CCCCC1	17.2%
O=C(COc1ccc2ccccc2c1)N1CCN(Cc2ccncc2)CC1	90.1% (active)
CC(=O)c1ccc(OC(NC(=O)Cc2ccccc2)C(Cl)(Cl)Cl)cc1 (configuration not stated)	83.1% (active)
Cc1nc2nc(C)c(CCC(=O)N3CCC4(CC3)OCCO4)c(C)n2n1	0%
CCC(=O)CC(c1ccc([N+](=O)[O-])cc1)c1c(O)c2ccccc2oc1=O (configuration not stated)	1.3%
